# Source: PubChem BioAssay (National Center for Advancing Translational Sciences (NCATS))
# Shown is part of a subset that was picked to be rich in hits.
# HT1080 IDH1KD tx: toxicity to HT-1080 IDH1 knockdown cells (counter line); AID 686971; Potency, µM (doses to about 46.1 µM), for inactives: top-dose activity, negative = toxicity, usual class: cytotoxic; 2% of 360,000 active; HT-1080 IDH1 knockdown viability, ATP luminescence, 48 h;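 note: potency is the fitted concentration of half-maximal effect; 0% = DMSO wells and -100% = cell-free medium wells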
#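 Assay cells: HT-1080 with IDH1 knockdown, 750 per well, RPMI/5% FBS. Exposure: 48 h at 37 °C following 2 h pre-incubation. Read: CellTiter-Glo luminescence; fitted concentration-response, curve class assigned.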
# 12-LOX inh: inhibitors of human 12S-lipoxygenase ALOX12. 1.1% of 580,000 active. purified 12hLO, xylenol orange hydroperoxide absorbance. AID 1671190. Potency, µM (series often up to 108 µM), for inactives: at the top dose activity change, negative = inhibition, hits mostly inhibitors. P18054; note: potency is the fitted concentration of half-maximal effect
# Target sequence (P18054 whole entry, looked up): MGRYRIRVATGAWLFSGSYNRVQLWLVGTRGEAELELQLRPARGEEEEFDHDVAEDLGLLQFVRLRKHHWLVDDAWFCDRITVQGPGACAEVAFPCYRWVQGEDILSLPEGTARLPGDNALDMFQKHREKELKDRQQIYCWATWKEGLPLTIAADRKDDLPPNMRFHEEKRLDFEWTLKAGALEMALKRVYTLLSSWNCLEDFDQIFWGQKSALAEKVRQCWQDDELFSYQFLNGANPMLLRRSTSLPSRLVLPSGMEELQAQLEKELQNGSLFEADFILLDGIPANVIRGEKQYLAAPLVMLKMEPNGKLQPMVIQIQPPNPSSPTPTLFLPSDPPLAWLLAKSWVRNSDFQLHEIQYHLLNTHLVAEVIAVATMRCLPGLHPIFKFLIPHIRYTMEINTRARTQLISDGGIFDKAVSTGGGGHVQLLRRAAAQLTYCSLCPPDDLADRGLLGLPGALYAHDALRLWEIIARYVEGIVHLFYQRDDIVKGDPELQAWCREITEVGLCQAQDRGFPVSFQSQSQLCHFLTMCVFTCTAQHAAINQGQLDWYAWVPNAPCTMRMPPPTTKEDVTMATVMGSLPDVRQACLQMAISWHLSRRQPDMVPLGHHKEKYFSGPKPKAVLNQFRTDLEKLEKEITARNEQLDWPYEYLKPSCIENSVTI
#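 Purified human 12hLO at 150 nM in 25 mM Hepes, 0.01% Triton X-100, pH 7.0, preincubated 15 min at room temperature with compound. Reaction started with 40 uM arachidonic acid, 30 min at room temperature. Hydroperoxide measured by Fe-xylenol orange, 573/405 nm absorbance ratio.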
# IL-1B inflam inh: blocks inflammasome-driven IL-1 beta release. THP-1 LPS/ATP IL-1B secretion, AlphaLISA, 16 h; active compounds read low. AID 743279. activity change, % at 57.5 µM. 4.7% of 360,000 active; in the data active = activity change below about -50%; inconclusive = mostly about -30% to -49%
#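 Secreted IL-1B measured by AlphaLISA bead assay after 16 h compound exposure of THP-1 cells; compounds (final up to 57.5 uM) added 1 h before LPS (250 ng/mL) and ATP (1.25 mM) stimulation; lower signal means less secretion.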
# DT40 TDP1 no CPT: qHTS for Inhibitors of human tyrosyl-DNA phosphodiesterase 1 (TDP1): qHTS in cells in absence of CPT; 15% of 420,000 active; DT40 Tdp1-/- hTDP1 cells, no CPT, ATP luminescence, 48 h; Potency, µM (top dose mostly 46.2 µM), for inactives: at the highest dose activity change, negative = growth inhibition, usual class: inhibitors; note: potency is the fitted concentration of half-maximal effect; nearly all actives have a fitted effect of over 55% in size
#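 Camptothecin absent (DMSO only). Human TDP1-complemented DT40 knockout cells, 400 cells/well, 37 °C for minimum 48 hr; ATP measured via CellTiter-Glo, 30 min dark incubation, luminescence.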
# DT40 TDP1 CPT: DT40-hTDP1 cell growth loss with CPT. chicken DT40 Tdp1-/-;hTDP1 cells + 20 nM CPT, ATP luminescence, 48 h. Potency, µM (doses to about 46.2 µM), for the others: top-dose activity change, negative = growth inhibition, actives largely listed as inhibitors. 12% of 420,000 active. AID 686979; note: potency is the fitted concentration of half-maximal effect; nearly all actives have a fitted effect of over 55% in size
#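 Cell growth measured by CellTiter-Glo luminescence after a minimum 48 h, 37 C compound exposure with 20 nM CPT in Tdp1-knockout DT40 cells stably expressing hTDP1, seeded 400/well; qHTS titration format.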
# HT1080-NT tox: kills 2HG-producing HT-1080-NT fibrosarcoma cells. HT-1080-NT fibrosarcoma viability, CellTiter-Glo ATP luminescence, 48 h. Potency, µM (series often up to 46.1 µM), inactives show at the top dose activity, negative = less viability, hits mostly cytotoxic. 1.6% of 360,000 active. AID 686970;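 note: NT is the 2HG producing partner of a matched IDH1 knockdown line; potency is the fitted concentration of half-maximal effect; 0% = DMSO-treated cells and -100% = media-only wells without cells; nearly all actives have a fitted effect of over 55% in size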
#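 A 48-hour cytotoxicity screen used HT-1080-NT cells plated 2 hours before compound delivery. ATP-based CellTiter-Glo luminescence measured viability, normalized to DMSO and no-cell controls.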
# The depositor's hits bear a star; ? = inconclusive; . = no result given; [ ] = remark or other dose. Unless noted, calls come from the whole dose curve; as a rule, active = well fitted curve in the direction sought with a large enough effect; inconclusive = small, poorly fitted or top-dose-only effect, or another doubt; inactive = no such curve, though single readings can be large; an effect the other way counts as inactive or inconclusive. Unless noted, % is set by controls: 0 for no effect and ±100 for the full control effect.
SMILES,HT1080 IDH1KD tx,12-LOX inh,IL-1B inflam inh,DT40 TDP1 no CPT,DT40 TDP1 CPT,HT1080-NT tox
S=c1nn[nH]c2ccccc12,-11.8%,31.6µM*,41.1,-15.8%,4.0%,0.4%
CCCNS(=O)(=O)c1cc(-c2nn3c(C)nnc3c3ccccc23)ccc1C,.,?,.,18.4µM*,?,.
Cc1ccc(C)c(N2CCN(CCCc3ccccc3)CC2)c1,0.5%,?,25.3,?,20.6µM*,-1.8%
COc1ccccc1/C=C1\SC(N2CCC(C)CC2)=NC1=O,10.6%,0.0%,?,23.1µM*,?,6.9%
CCCCCOC(=O)CSc1nc2sc3c(c2c(=O)n1Cc1ccccc1)CC(C)(C)OC3,.,-15.3%,.,?,-1.5%,.
CCOC(=O)CSc1nnc2n1C(C)(C)Cc1ccccc1-2,1.9%,-10.1%,-6.8,-1.7%,7.8%,-0.4%
Cc1ccc2c(COC(=O)c3cccc(S(=O)(=O)N(C)C)c3)cc(=O)oc2c1,.,3.5%,.,.,.,.
COc1ccc(Nc2nc(NCc3ccco3)nc(N/N=C/c3ccccc3F)n2)cc1,-12.0%,-11.3%,?,16.4µM*,18.4µM*,-5.6%
COc1ccccc1C1CC(=O)N(c2cccc(F)c2)C2=C1C(=O)OC2 (stereo unspecified),.,45.2%,.,.,.,.
CCCn1c(C)cc(C(=O)COc2ccc(C)nc2[N+](=O)[O-])c1C,2.7%,0.5%,18.1,?,?,6.6%
CCOC(=O)c1nc2ccccc2nc1NCc1ccco1,.,-10.9%,.,.,.,.
CCOc1ccc2[nH]c(=O)c(CN(Cc3ccco3)C(CC)c3nnnn3Cc3ccccc3)cc2c1 (stereo unspecified),?,-11.0%,?,?,?,-24.3%
O=C(c1cccc(F)c1)N1CCC2(CCCN(c3ncccn3)C2)CC1,.,?,.,?,-8.6%,.
O=C(CNC(=S)NC(=O)c1ccc(Br)o1)c1ccccc1,-0.9%,10.9%,-0.2,?,16.4µM*,-1.2%
CCN1C(=O)C(=CC=CN(C)c2ccccc2)SC1=S,10.6%,?,-13.0,?,?,10.1%
Cn1c(=O)[nH]c(=O)c2c1nc(N/N=C/c1cccnc1)n2Cc1ccc(Cl)cc1,-4.8%,?,38.2,6.4%,2.9%,-2.7%
C=CCn1c(SCC(=O)NC2CCCC2)nc2scc(-c3ccco3)c2c1=O,?,44.7µM*,-25.0,?,?,?
COc1ccc(F)cc1-c1ccc(COc2ccc3c(cnn3CCC(=O)O)c2)cc1,.,35.5µM*,.,.,.,.
COC(=O)c1ccc(CNC(=O)C2CCC(=O)N(CCc3ccccn3)C2)cc1 (stereo unspecified),2.5%,1.0%,-13.1,-2.6%,24.9%,-1.9%
Cc1oc(-c2nc(C#N)c(N3CCN(C)CC3)o2)cc1S(=O)(=O)N(C)c1ccccc1,.,-6.9%,.,.,.,.
COc1ccccc1N1CCN(C2CCN(S(=O)(=O)c3ccc4ccccc4c3)CC2)CC1,0.5%,-5.5%,-62.4*,?,?,-3.1%
Cc1ccc2nc(-c3ccc(C)c(NC(=O)c4ccc5c(c4)OCO5)c3)oc2c1,.,2.5%,.,.,.,.
COc1ccc(OCCN(C)C(=O)c2cn(C)c3ccccc23)cc1,.,18.4%,.,.,.,.
CC[C@]12c3[nH]c4ccc(Cl)cc4c3CCN1C(=O)[C@@H](CC(=O)NCCC1=CCCCC1)C[C@@H]2C(=O)N1CCN(C(=O)c2ccco2)CC1,?,25.1µM*,-22.7,?,20.6µM*,?
O=C1NC2(CCN([S+](=O)([O-])c3cccc(C(F)(F)F)c3)CC2)Oc2ccccc21,.,35.9%,.,.,.,.
SMILES,HT1080 IDH1KD tx,12-LOX inh,IL-1B inflam inh,DT40 TDP1 no CPT,DT40 TDP1 CPT,HT1080-NT tox
CC(C)[C@H](NC(=O)Cc1cccc2ccccc12)C(=O)O,.,-26.7%,.,.,.,.
COc1ccc(-c2csc(C(C)(NC(C)=O)c3ccc(OC)cc3)n2)cc1 (stereo unspecified),15.0%,?,2.5,?,16.4µM*,17.0%
CCN(CC)C(=O)Cn1ncc2c([nH]c3ccccc32)c1=O,.,-15.2%,.,-8.2%,-12.2%,.
CN(CC(=O)Nc1cccc(F)c1)C(=O)c1nn(Cc2ccccc2)c(=O)c2ccccc12,.,27.2%,.,.,.,.
COCCNC(=O)c1ccc2c(c1)N(Cc1cc(C)ccc1C)C(=O)c1ccccc1S2=O (stereo unspecified),.,-18.8%,.,14.6µM*,?,.
Cc1ccccc1Cn1c(NCCc2ccccc2)nc2c1c(=O)n(C)c(=O)n2C,.,12.8%,.,.,.,.
O=c1cc(-c2ccccc2)[nH]c2ccccc12,2.31µM*,0.0%,92.2,0.92µM*,0.517µM*,?
CC(C)CN1CCOC(CNC(=O)CSc2cc(C(=O)NC3CC3)c3ccccc3n2)C1 (stereo unspecified),.,-28.1%,.,.,.,.
O=C(NCCc1ccc(Cl)cc1)C1CCN(C(=O)N2CCOc3ccccc32)CC1,-0.1%,25.2%,-27.2,23.1µM*,25.9µM*,-2.1%
O=C(Nc1nccs1)NC1CC(=O)N(c2cccc(F)c2)C1 (stereo unspecified),.,0.4%,.,.,.,.
CCN(CCCNC(=O)c1cc2c(=O)n(CC)c3ccccc3c2s1)c1cccc(C)c1,.,-11.3%,.,?,?,.
CC(NC(=O)Cc1csc2nc(-c3ccccc3)cn12)c1ccc(Cl)cc1 (stereo unspecified),.,-3.1%,.,.,.,.
COc1cc(CNCCc2ccccc2)ccc1OCc1ccc(Cl)nc1,?,-16.1%,-52.1*,?,?,-26.8%
Cc1ccc(NCc2nnc(SCC(=O)NCc3ccco3)n2CC2CCCO2)c(C)c1 (stereo unspecified),1.0%,-0.5%,-17.5,-19.2%,-15.8%,3.2%
CCN1c2cc(C(=O)Nc3cc(C)ccc3OC)ccc2C(=O)N2CCCCCC21 (stereo unspecified),.,15.3%,.,.,.,.
Cc1ccc2nc(-c3ccc(Cl)cc3)cc(C(=O)OCC(=O)c3ccccc3)c2c1,.,-0.4%,.,20.6µM*,?,.
COc1cc(OC)cc(-c2c(-c3ccc(F)cc3)c3cc(Br)ccc3n2C)c1,16.5%,-37.5%,0.0,0.0%,1.1%,0.0%
Cc1ccc(NC2(c3nnnn3-c3ccccc3C)CCCC2)cc1,.,-28.9%,.,.,.,.
